# A selection: hits, their analogues and other compounds. The true share with any hit is near 12%.
# Pf growth 48h – P. falciparum growth inhibition at 48 hours (one generation); P. falciparum luciferase growth in erythrocytes, 48 h; Potency, µM (top dose mostly 28.7 µM), usual class: inhibitors; hit rate 5.9% among 310,000
#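 Growth was read as firefly luciferase luminescence after a 48 h, 37 C, 5% CO2 exposure of compounds to reporter-bearing P. falciparum cultures (0.1% parasitemia, 2% hematocrit final) in Albumax-supplemented RPMI 1640.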
# Pf growth 96h – P. falciparum growth inhibition at 96 hours; P. falciparum luciferase reporter growth, 96 h; Potency, µM (titrated, usually from 28.7 µM), actives largely listed as inhibitors; hit rate 6.9% among 320,000; AID 504834
#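 Two parasite generations (96 h, 37 C, 5% CO2) of compound exposure in infected erythrocytes (0.05% parasitemia, 2% hematocrit). Luciferase-reporter P. falciparum; decreased luminescence indicates inhibited growth, aimed at apicoplast-acting delayed death.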
# Sm TGR block – S. mansoni TGR enzyme inhibition; Potency, µM (highest dose often 114 µM), most hits filed as inhibitors; hit rate 3% among 360,000; purified TGR, DTNB reduction, TNB absorbance 405 nm; Q962Y6; note: nearly all actives have a fitted effect of over 60% in size
#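 Kinetic colorimetric format: TGR-catalysed, NADPH-driven DTNB reduction monitored via TNB absorbance. Enzyme dispensed at 20 nM; compound exposure 15 min at room temperature before reaction start.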
# SARS PLP yeast – SARS-CoV PLP inhibition in yeast | AID 485353 | hit rate 0.19% among 330,000 | S. cerevisiae expressing SARS-CoV PLpro, growth rescue | Potency, µM (series often up to 32.9 µM), usual class: activators; calls by dose curve; note: nearly all actives have a fitted effect of over 55% in size
# AmpC inh no detg – inhibitors of E. coli AmpC beta-lactamase without detergent. P00811. AmpC nitrocefin hydrolysis, absorbance 480 nm, 0.0001% Triton. Potency, µM (doses to about 57.1 µM), hits mostly inhibitors. hit rate 0.52% among 330,000. AID 485341; note: nearly all actives have a fitted effect of over 20% in size
# Target sequence (P00811 whole entry, looked up): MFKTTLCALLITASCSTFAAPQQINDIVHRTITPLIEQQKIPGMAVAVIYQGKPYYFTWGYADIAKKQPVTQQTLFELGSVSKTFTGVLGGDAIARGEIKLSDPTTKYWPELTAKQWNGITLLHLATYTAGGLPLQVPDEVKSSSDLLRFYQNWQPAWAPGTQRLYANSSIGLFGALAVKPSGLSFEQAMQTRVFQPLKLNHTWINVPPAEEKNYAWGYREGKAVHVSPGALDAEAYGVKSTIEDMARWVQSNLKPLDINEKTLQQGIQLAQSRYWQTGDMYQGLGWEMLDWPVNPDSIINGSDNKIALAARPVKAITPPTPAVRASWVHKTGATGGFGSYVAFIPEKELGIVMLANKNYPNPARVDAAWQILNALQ
#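 AmpC (5.3 nM in the dispensed reagent) in 20 mM phosphate pH 7.0 with 0.01% (detergent screen) or 0.0001% Triton X-100 was preincubated with compounds for 15 min at room temperature. Nitrocefin was then added from an 800 uM solution, and hydrolysis was followed at 480 nm.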
# AmpC detergent – blocks E. coli AmpC beta-lactamase in detergent assay | P00811 | AmpC hydrolysis of nitrocefin, absorbance 480 nm, 0.01% Triton | Potency, µM (series often up to 114 µM), hits mostly inhibitors | hit rate 0.041% among 370,000 | AID 485294; note: nearly all actives have a fitted effect of over 25% in size
#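 AmpC (5.3 nM in the dispensed reagent) in 20 mM phosphate pH 7.0 with 0.01% (detergent screen) or 0.0001% Triton X-100 was preincubated with compounds for 15 min at room temperature. Nitrocefin was then added from an 800 uM solution, and hydrolysis was followed at 480 nm.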
# Numbers stand for hits; i = inactive; ? = inconclusive; nt = no result given; [ ] = remark or other dose. Unless noted, calls come from the whole dose curve; as a rule, active = well fitted curve in the direction sought with a large enough effect; inconclusive = small, poorly fitted or top-dose-only effect, or another doubt; inactive = no such curve, though single readings can be large; an effect the other way counts as inactive or inconclusive.
SMILES,Pf growth 48h,Pf growth 96h,Sm TGR block,SARS PLP yeast,AmpC inh no detg,AmpC detergent
N#Cc1c(N)oc(-c2cccs2)c1-c1cccs1,9.3µM,13µM,i,i,i,i
Clc1cc(Cl)c(Cl)cc1Cl,i,i,i,i,i,i
CCOc1ccc(NC(=O)CN(C)C(=O)c2ccccc2Cc2ccccc2)cc1OCC,12µM,?,i,i,i,?
CCC(=O)N1CCc2cc(Br)cc(S(=O)(=O)NCCN3CCCCC3CC)c21 (stereo not drawn),?,?,i,i,i,i
CCC(C)NC(=O)c1cn(CC)c2cc(N3CCN(C(=O)c4ccco4)CC3)c(F)cc2c1=O (stereo not drawn),5.9µM,4.1µM,?,i,i,i
CCC(C)c1ccc(NC(=S)NCCn2cc(Cl)cn2)cc1 (stereo not drawn),9.3µM,?,i,i,i,i
O=C(C1=C[C@H](C2CCCCC2)C[C@H](OCCCCO)O1)N1CCOCC1,i,i,?,i,i,i
Cc1cc(C)cc(Nc2ncnc3c2nc2n3CCCC2)c1,nt,nt,i,nt,nt,i
O=c1c2[nH]c3ccccc3c2nc2n1CCCS2,i,?,i,i,i,i
COc1cccc(-n2nc(C#N)c(Cl)cc2=O)c1,i,i,2.5µM,i,i,i
O=C(COC(=O)C12CC3CC(CC(Cl)(C3)C1)C2)Nc1ccc2[nH]c(=O)[nH]c2c1,?,?,i,i,i,i
CSc1c2c(nc3ncnn13)CCC2,?,9.3µM,i,i,i,i
CCC(=O)N1CCc2cc(Br)cc(S(=O)(=O)C3(C(=O)OC)CC3)c21,4.1µM,?,i,?,i,i
Clc1ccc(-n2nnnc2CN2CCOCC2)cc1,i,i,i,i,i,i
Cc1cc(S(=O)(=O)N2CCCCC2CCNC(=O)C(=O)NCC2CCCO2)ccc1F (stereo not drawn),?,i,i,i,i,i
Cc1ccc(-c2cc(C(=O)N3CCCc4ccccc43)c3ccccc3n2)cc1,8.3µM,nt,i,i,i,i
NC1=NC(=O)/C(=C/c2cccc(-c3ccc(S(N)(=O)=O)cc3)c2)S1,i,i,10µM,i,i,i
CCCSc1nnc(-c2cccc(S(=O)(=O)N(C)C)c2)n1-c1cc(OC)ccc1OC,?,?,i,i,i,?
CCCCC(=O)OC1=C(C(=O)c2ccccc2)N(CCC)S(=O)(=O)c2ccccc21,nt,nt,i,nt,nt,i
OCC(O)/C=N/Nc1nc2ccccc2s1 (stereo not drawn),i,?,i,i,i,i
Cc1ccc(-n2nnnc2CN2CCCCC2)cc1,i,2.1µM,nt,i,i,i
COc1ccc(-c2noc(-c3ccc(NCCc4ccccc4)c([N+](=O)[O-])c3)n2)cc1,nt,nt,i,nt,nt,i
O=c1c(C(c2ccccc2)c2c(O)nc3n(c2=O)CCS3)c(O)nc2n1CCS2,i,i,1.8µM,i,i,?
CCOc1ccc(NC(=O)CN(C)C(=O)CSCc2cccc(C)c2)cc1OCC,?,15µM,i,i,i,i
Brc1ccc(-c2cn3cc(Cc4ccccc4)sc3n2)cc1,nt,nt,i,nt,nt,i
SMILES,Pf growth 48h,Pf growth 96h,Sm TGR block,SARS PLP yeast,AmpC inh no detg,AmpC detergent
CN(C)S(=O)(=O)c1cccc(-c2nnc(SCc3ccc4c(c3)OCCO4)o2)c1,17µM,?,i,i,i,i
CN(CC(=O)Nc1c(Cl)cccc1Cl)C(=O)c1ccccc1Cc1ccccc1,13µM,?,i,i,i,?
O=C(c1cccnc1)N1CCCc2ccccc21,i,i,i,i,i,i
Cc1cccc(NC(=O)c2cc(-c3c(C)cc(C)cc3O)n[nH]2)c1,i,15µM,i,i,i,?
C=CCNC(=O)c1cn(CC)c2cc(N3CCN(C(=O)c4ccco4)CC3)c(F)cc2c1=O,7.4µM,?,?,i,i,i
COc1ccc(C(=O)NC(=S)Nc2ccc3[nH]c(=O)[nH]c3c2)c(OC)c1,i,i,i,i,i,i
O=c1c(C(c2ccc(F)cc2)c2c(O)nc3n(c2=O)CCCS3)c(O)nc2n1CCCS2,i,i,1.8µM,i,i,i
CC(NC(=S)Nc1ccccc1OC(F)F)C(C)(C)C (stereo not drawn),i,i,i,11µM,i,i
CCN(CC)c1c([N+](=O)[O-])c(=O)n(CC)c2ccccc12,13µM,?,i,i,i,i
Cc1nc2nc(SCC(=O)N3CCOCC3)nn2c(C)c1Cc1c(F)cccc1Cl,3.7µM,i,i,i,i,i
Cc1ccc(NC(=O)c2cc(-c3cc(Cl)ccc3O)n[nH]2)cc1C,1.9µM,1.7µM,i,i,i,i
CCOc1ccc(NC(=O)CSc2ccc3nnc(-c4ccccn4)n3n2)cc1,?,?,i,i,i,i
Cc1csc2ncc(C(=O)N3CCCc4ccccc43)c(=O)n12,i,i,i,i,3.5µM,?
CCn1cc(S(=O)(=O)c2ccc(OC)cc2)c(=O)c2cc(F)c(N3CCN(C)CC3)cc21,i,8.3µM,i,i,i,i
CCCCn1c(N)c(N(CCOC)C(=O)c2cccc(S(=O)(=O)N(CC)c3ccccc3)c2)c(=O)[nH]c1=O,?,?,i,i,i,i
O=C(O)C1C2C=CC(C2)C1C(=O)NCc1ccc(Cl)cc1Cl (stereo not drawn),i,i,i,i,i,i
CCC(=O)N1CCc2cc(Br)cc(S(=O)(=O)N3CCC(C(=O)NC(C)C)CC3)c21,6.6µM,i,i,i,i,?
CCCC(=O)N(c1ccc2oc3c(c2c1)CCCC3)S(=O)(=O)c1ccc(CC)cc1,nt,nt,i,nt,nt,i
CCOc1ccc(NC(=O)CN(C)C(=O)c2cc(S(=O)(=O)N(C)C)ccc2N2CCCC2)cc1OCC,10µM,i,i,i,i,?
O=C(C1=C[C@H](C2CCCCC2)C[C@H](OCCCCO)O1)N1CCN(Cc2ccccc2)CC1,?,?,35µM,i,i,i
COc1ccc(C2=NN(C(=O)c3ccccc3)C(c3ccc(OC)c(OC)c3)C2)c(OC(C)=O)c1 (stereo not drawn),12µM,10µM,i,i,i,i
Cc1cc(NC(=O)CSc2ccc3nnc(-c4cccc(F)c4)n3n2)no1,1.9µM,?,i,i,i,i
CCCNC(=O)CSc1nc(-c2cccs2)cc(C(F)(F)F)n1,i,8.3µM,i,i,i,i
CCN(CC)C(=O)Oc1cc(COC)nc(-c2ccccc2)n1,10µM,?,i,i,i,i
OCCN1CCN(Cc2nc(-c3cccc(Cl)c3)no2)CC1,i,?,i,i,i,i
CCn1cc(S(=O)(=O)c2cccc(Cl)c2)c(=O)c2cc(F)c(N3CCN(C)CC3)cc21,nt,nt,?,nt,nt,i
S=C(NCCc1ccccc1)N/N=C/c1c(Cl)cccc1Cl,i,i,i,i,i,i
CC(=O)c1ccc(N2CCN(C(=S)NCc3ccco3)CC2)cc1,i,13µM,i,i,i,i
Cn1nc(-c2ccc(Cl)cc2)c2cc(C(=O)NC3CC3)sc21,nt,i,i,i,i,i
O=C(C1=C[C@@H](C2CC2)C[C@@H](OCCCCO)O1)N1CCN(Cc2ccc3c(c2)OCO3)CC1,?,?,i,i,i,i
